# According to ChEMBL document CHEMBL3988442, “University of Dundee, Small-Polar-MMV Screening Library” (2021):
# Among all 69,000 compounds or so, about 1,000 (1.4%) showed an effect of 50% or more. For the sample, strong results were picked, then their nearest neighbours and some compounds at random.
# Tested on: Leishmania donovani
# Assay: Leishmania intramacrophage assay
# Type: functional, organism-based
# Set-up: scale not given: in the data most compounds retested in dose-response had high values
compound,measurement,setting,value
Cc1cc(NC(=O)CN2CCCC2c2c(C)nn(C)c2Cl)on1 (stereo not drawn),Percent Effect,30 µM,24.03%
CCc1cc(CN(C)C(=O)c2cnon2)on1,Percent Effect,"30.3 µM, […]",11.76%
CCc1cc(CN(C)C(=O)c2cnn[nH]2)on1,Percent Effect,"30.3 µM, […]",12.71%
CCc1cc(CN(C)C(=O)c2cc(=O)[nH]c(=O)[nH]2)on1,Percent Effect,"30.3 µM, […]",53.82%
CCN1CCN(C(=O)c2cc(-c3cccs3)cs2)CC1,Percent Effect,"30.3 µM, […]",-1.143%
Cc1ccc(Cl)cc1NC(=O)C1CSc2ncc(C)c(=O)n2C1 (stereo not drawn),Percent Effect,"30.3 µM, […]",17.12%
COc1cccc(CN(C)c2ncc(C(N)=O)cc2Cl)c1,Percent Effect,"30.3 µM, […]",-8.015%
Cc1ncc(C(=O)NCCNc2ncnc3sccc23)s1,Percent Effect,"30.3 µM, […]",20.47%
CCc1ncc(C(=O)NCCNc2ncnc3sccc23)s1,Percent Effect,"30.3 µM, […]",26.76%
CCc1nc(C)c(C(=O)NCCNc2ncnc3sccc23)s1,Percent Effect,"30.3 µM, […]",59.68%
CC1(C)CCC(C(=O)N2CCCO2)c2ccccc21 (stereo not drawn),Percent Effect,"30.3 µM, […]",9.47%
CN(C)S(=O)(=O)N1CCC(c2c(C(N)=O)sc3ccccc23)C1 (stereo not drawn),Percent Effect,"30.3 µM, […]",31.42%
NC(=O)Nc1cccc(F)c1C(=O)NC1CCCC1,Percent Effect,"30.3 µM, […]",3.755%
COc1cccc(OC)c1CNC(Cc1ccsc1)c1ccc(C)cn1 (stereo not drawn),Percent Effect,"30.3 µM, […]",99.68%
COc1ccc(CNC(Cc2ccsc2)c2ncccc2C)cc1OC (stereo not drawn),Percent Effect,"30.3 µM, […]",25.36%
COc1ccc(CNC(Cc2ccsc2)c2ccc(C)cn2)c(OC)c1 (stereo not drawn),Percent Effect,"30.3 µM, […]",62.45%
CC(C)Oc1cccc(CNC(Cc2ccsc2)c2nccs2)c1.Cl (stereo not drawn),Percent Effect,"30.3 µM, […]",-38.1%
Cc1cccnc1C(Cc1ccsc1)NCc1cnc(N(C)C)nc1 (stereo not drawn),Percent Effect,"30.3 µM, […]",17.18%
COc1ccc(CNC(Cc2ccsc2)c2ccc(C)cn2)cc1OC.Cl (stereo not drawn),Percent Effect,"30.3 µM, […]",12%
N#Cc1c2n(c3c(=O)[nH]cnc13)CCCCC2,Percent Effect,"30.3 µM, […]",19.13%
Cc1ccccc1CNCc1cc(Cl)ccc1O,Percent Effect,"30.3 µM, […]",-18.5%
Cc1ccc(C)c(NCc2nc3n(n2)CCCCC3)c1,Percent Effect,"30.3 µM, […]",-6.245%
CSc1cccc(CN(C)C(=O)c2ccc(C3CCCNC3)cc2)c1 (stereo not drawn),Percent Effect,"30.3 µM, […]",52.27%
CN(Cc1ccc2c(c1)OCO2)C(=O)c1ccc(C2CCCNC2)cc1 (stereo not drawn),Percent Effect,"30.3 µM, […]",4.185%
CSc1cccc(CN(C)C(=O)c2cccc(C3CCCNC3)c2)c1 (stereo not drawn),Percent Effect,"30.3 µM, […]",27.95%
CC(C)NC(=O)c1noc2c1CN(Cc1cnn(C)c1)CC2,Percent Effect,"30.3 µM, […]",0.4989%
Cc1noc(C)c1C(=O)NCc1ccc(N2CCCCCC2)nc1,Percent Effect,30 µM,36.14%
CNc1cc(C)nc(NCc2cc(C)cc3c(C)c(C)[nH]c23)n1,Percent Effect,"30.3 µM, […]",-40.33%
CNc1nc(C)cc(NCc2cc(C)cc3c(C)c(C)[nH]c23)n1,Percent Effect,"30.3 µM, […]",35.88%
CCc1[nH]c2c(CNc3cc(C)nc(NC)n3)cc(C)cc2c1C,Percent Effect,"30.3 µM, […]",71.01%
CCc1[nH]c2c(CNc3nccc(N)n3)cc(C)cc2c1C,Percent Effect,"30.3 µM, […]",21.52%
CCc1[nH]c2c(CNc3cncc(C(=O)OC)n3)cc(C)cc2c1C,Percent Effect,"30.3 µM, […]",-70.43%
CCc1[nH]c2c(CNc3nc(C)cc(NC)n3)cc(C)cc2c1C,Percent Effect,"30.3 µM, […]",89.36%
CC(C)c1ccc(S(=O)(=O)NC2CCN(CC(F)(F)F)C2)cc1 (stereo not drawn),Percent Effect,"30.3 µM, […]",20.88%
O=C(CC1CCCC1)N1CCCC1c1ccc(CN2CCOCC2)cn1 (stereo not drawn),Percent Effect,"30.3 µM, […]",7.793%
COc1ccccc1CN1C[C@@H](F)[C@@H](OCc2nc3ncccc3[nH]2)C1,Percent Effect,"30.3 µM, […]",33.82%
CCC(NC(=O)Cn1ccc(=O)n(C)c1=O)c1ccc(OC)cc1 (stereo not drawn),Percent Effect,"30.3 µM, […]",24.09%
CCc1ocnc1C(=O)Nc1ccc2ccn(CCN(C)C)c2c1,Percent Effect,"30.3 µM, […]",-1.774%
COCC(=O)N1CCC2(CC1)CC(COC)N(Cc1ccccn1)C2.O=C(O)C(F)(F)F (stereo not drawn),Percent Effect,"30.3 µM, […]",12.17%
COCC1CC2(CCN(Cc3nccs3)CC2)CN1Cc1ccccn1.O=C(O)C(F)(F)F.O=C(O)C(F)(F)F.O=C(O)C(F)(F)F (stereo not drawn),Percent Effect,"30.3 µM, […]",50.9%
COCC1CC2(CCN(Cc3ccccn3)CC2)CN1c1ncccn1.O=C(O)C(F)(F)F.O=C(O)C(F)(F)F.O=C(O)C(F)(F)F (stereo not drawn),Percent Effect,"30.3 µM, […]",-16.53%
O=C(O)C(F)(F)F.O=C1CC[C@H]2[C@H](CCN2C(=O)C2CCOCC2)N1Cc1ccncc1,Percent Effect,"30 µM, 30.03 µM",15.79%
CS(=O)(=O)c1ccc(CNC(=O)N2CCC(c3ccccc3)CC2)cc1,Percent Effect,"30 µM, 30.03 µM",-1.511%
Cc1cc(CN2C[C@@H]3CN(C(=O)c4cccn4C)CCO[C@@H]3C2)no1.O=C(O)C(F)(F)F,Percent Effect,"30.3 µM, […]",11.08%
Cn1cccc1C(=O)N1CCO[C@@H]2CN(Cc3ccco3)C[C@@H]2C1,Percent Effect,"30.3 µM, […]",19.73%
Cn1cc(CN2C[C@@H]3CN(C(=O)c4cccn4C)CCO[C@@H]3C2)cn1,Percent Effect,"30.3 µM, […]",58.31%
COCC1CN(CC2CC2)Cc2nn(CC3CC3)cc21.O=C(O)C(F)(F)F (stereo not drawn),Percent Effect,"30.3 µM, […]",8.658%
O=C1OCCN1CCOc1nc(-c2ccccc2Cl)no1,Percent Effect,"30 µM, 30.03 µM",4.618%
CC(C(=O)Nc1ccc(Cl)cn1)n1ccc(C(F)(F)F)n1 (stereo not drawn),Percent Effect,"30.3 µM, […]",46.39%
Cc1ccc(NC(=O)C(C)n2ccc(C(F)(F)F)n2)nc1 (stereo not drawn),Percent Effect,"30.3 µM, […]",38.05%
Cc1cnc(NC(=O)C(C)n2ccc(C(F)(F)F)n2)s1 (stereo not drawn),Percent Effect,"30.3 µM, […]",59.23%
Cc1cc(C(=O)N2CCCCC2C)ccc1NC(=O)N1CCOCC1 (stereo not drawn),Percent Effect,30 µM,22%
O=C(O)C(F)(F)F.c1cnc(N2Cc3nccn3CC(COc3cccnc3)C2)nc1 (stereo not drawn),Percent Effect,"30.3 µM, […]",5.012%
CN(C)c1ncc(-c2cncn2CCc2ccc3c(c2)OCCO3)cn1.Cl,Percent Effect,"30.3 µM, […]",20.21%
Cc1cccc(C2(C(=O)NCCCn3cccn3)CC2)c1,Percent Effect,"30 µM, 30.03 µM",17.4%
COCCn1ccc2cc(C(=O)NC3CCOC(C)(C)C3)ccc21 (stereo not drawn),Percent Effect,"30.3 µM, […]",4.385%
Cc1ccc(C(C(=O)NCCN2CCC(CO)CC2)N(C)C)cc1 (stereo not drawn),Percent Effect,"30.3 µM, […]",25.71%
Cc1ccc(C)c(C(=O)N2CCOC(CCN(C)C)C2)c1 (stereo not drawn),Percent Effect,"30.3 µM, […]",10.51%
Cc1ccc(C(CCNCCCN(C)C)C2CCOC(C)(C)C2)cc1.O=C(O)C(=O)O (stereo not drawn),Percent Effect,"30.3 µM, […]",85.22%
CCN(CC)CCCNCC1CCOC(C)(C)C1 (stereo not drawn),Percent Effect,"30.3 µM, […]",15.48%
Cc1ccc(C(CCNCCN(C)C)C2CCOC(C)(C)C2)cc1.O=C(O)C(=O)O (stereo not drawn),Percent Effect,"30.3 µM, […]",99.98%
CCc1noc(C(C)N2CCC(C)CC2)n1 (stereo not drawn),Percent Effect,30 µM,28.8%
Cn1nc(COc2cccnc2)c2c1CCN(c1cnccn1)C2.O=CO.O=CO,Percent Effect,"30 µM, 30.03 µM",-2.364%
